According to PubChem BioAssay (NCATS):
Where “and” joins values, the source holds several entries; their conditions need not be identical. Identical values can stand only once. Records with an inconclusive call do not appear. Calls of active or inactive are those of the source. Calls follow the shape of the full dose curve.

Target: Cytochrome P450 1A2 (Homo sapiens) (UniProt P05177)
Assay: p450-cyp1a2 (AID 410);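 as to activity change, negative = inhibition: -100% = full effect of reference inhibitor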
Conditions: recombinant CYP1A2, luciferin-ME demethylation, luminescence; series mostly up to 25.6 µM; activity change, negative = inhibition: at the top concentration
Description: The P450 gene superfamily is involved in metabolism and the clearance of xenobiotics. This assay used human CYP1A2 to measure the demethylation of luciferin 6' methyl ether (Luciferin-ME; Promega-Glo) to luciferin. The luciferin is then measured by luminescence after the addition of a luciferase detection regeant. Luciferin-ME concentration in the assay was equal to its Km for CYP1A2.
NCGC Assay Protocol Summary:
Two uL of enzyme and substrate mix (final concentrations: 20nM CYP1A2, 100uM Luciferin-ME, 100mM KPO4) were dispensed into a white, solid bottom 1536-well microtiter plate. 23nL of compound was transferred by a pin tool. The plate was incubated at room temperature for 10 min. Two uL of an NADPH regeneration solution (Promega supplied reagent) was dispensed and the reaction was allowed to continue for 60 min at room temperature. Then the reaction was stopped by reconstituted detection reagent. After another 20 min of incubation the plate was read on the ViewLux (Perkin Elmer) at 60 sec exposure and 2x2 binning. This protocol was carried out with Promega-Glo reagents and further information can be found at http://www.promega.com/tbs/tb325/tb325.pdf. Data were normalized to the to AC100 inhibition (57 uM furafylline).
Potency is read from the fitted curve at half-maximal effect.

Chain of Cytochrome P450 1A2 (Homo sapiens) (P05177 whole entry, looked up): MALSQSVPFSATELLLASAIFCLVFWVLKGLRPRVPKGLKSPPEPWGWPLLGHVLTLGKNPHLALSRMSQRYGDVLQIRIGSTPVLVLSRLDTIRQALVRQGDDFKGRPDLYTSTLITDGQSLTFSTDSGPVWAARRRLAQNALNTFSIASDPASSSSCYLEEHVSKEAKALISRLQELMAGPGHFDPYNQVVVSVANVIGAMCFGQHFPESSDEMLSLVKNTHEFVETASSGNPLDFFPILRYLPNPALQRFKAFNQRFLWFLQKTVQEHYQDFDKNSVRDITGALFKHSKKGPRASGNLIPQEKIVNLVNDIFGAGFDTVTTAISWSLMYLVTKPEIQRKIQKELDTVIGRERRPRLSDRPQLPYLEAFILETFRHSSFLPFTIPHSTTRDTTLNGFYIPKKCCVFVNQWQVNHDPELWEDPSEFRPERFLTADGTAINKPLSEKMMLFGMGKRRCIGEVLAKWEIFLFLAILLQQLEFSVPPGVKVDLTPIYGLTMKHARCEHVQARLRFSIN

| SMILES | activity change, negative = inhibition | Potency |
| --- | --- | --- |
| c1ccc(N2CCC3(CCNCC3)CC2)cc1 | -18.3% [at 57 µM] (inactive) |  |
| c1ccc(CN2CC[C@@]3(CCCNC3)C2)cc1 | -5.1% [at 57 µM] (inactive) |  |
| CC(C)CN1CC[C@@]2(CCCN(C(=O)Oc3ccccc3)C2)C1 |  | 15.8 µM (active) |
| C[C@H]1CC[C@@]2(NC1)O[C@@H]1C[C@H]3[C@@H]4CC=C5C[C@@H](O)CC[C@]5(C)[C@@H]4CC[C@]3(C)[C@@H]1[C@@H]2C | -7.7% (inactive) |  |
| CN1[C@@H]2CCC[C@H]1CC(=O)C2 | -13.3% (inactive) |  |
| C[C@@]12CC[C@H](O)C[C@@H]1CC[C@H]1[C@@H]2C[C@@H](O)[C@]2(C)[C@@H](C3=CC(=O)OC3)CC[C@]12O | -3.8% (inactive) |  |
| CC[C@@]1(c2ccc(N)cc2)CCC(=O)NC1=O |  | inactive |
| C=C1[C@@H]2CC[C@H]3[C@@]4(C)C[C@@H](O[C@@H]5O[C@H](CO)[C@H](OS(=O)(=O)O)[C@@H](OS(=O)(=O)O)[C@@H]5OC(=O)CC(C)C)C[C@@H](C(=O)O)[C@H]4CC[C@@]3(C2)[C@H]1O | -10.2% (inactive) |  |
| N[C@H]1C[C@H]1c1ccccc1 |  | 5.01 µM (active) |
| NC[C@H](O)c1ccc(O)cc1 |  | inactive |
| C[C@@]12CCC(=O)C=C1C=C[C@H]1[C@H]3CC[C@](O)(CCC(=O)O)[C@]3(C)CC[C@@H]12 | -8.2% (inactive) |  |
| CC(C)CN1CCCC2(CCN(C(=O)c3ccncc3)CC2)C1 |  | 12.6 µM (active) |
| c1ccc(N2CC[C@@]3(CCCNC3)C2)cc1 |  | 39.8 µM (active) |
| CC(=O)N[C@@H]1CCSC1=O | -5.5% (inactive) |  |
| C[N+]1=Cc2cc3c(cc2CC1)OCO3 | 3.5% [at 57 µM] (inactive) |  |
| C[C@]12CC[C@H](O)C[C@@H]1CC[C@H]1[C@H]2CC[C@]2(C)C(=O)CC[C@@H]12 |  | inactive |
| c1ccc(CN2CCCC3(CCNCC3)C2)cc1 | -1.5% [at 57 µM] (inactive) |  |
| COc1cc2c(cc1O)C[C@H]1c3c(cc(O)c(OC)c3-2)CCN1C |  | 2.51 µM (active) |
| O=C1NC(=S)NC(=O)C1=Cc1cccc2cc3ccccc3cc12 |  | 0.398 µM (active) |
| CN1[C@H]2CC(=O)C[C@@H]1[C@@H](O)C2 | -7% (inactive) |  |

| SMILES | activity change, negative = inhibition | Potency |
| --- | --- | --- |
| CCN1C[C@]2(C)CC[C@H](OC)[C@@]34[C@@H]2[C@H](OC(C)=O)[C@]2(OCO[C@@]25C[C@@H](OC)[C@@H]2C[C@@]3(O)[C@H]5[C@@H]2OC)[C@H]14 | -3.7% (inactive) |  |
| N#C/C(=C\c1ccc(O)c(O)c1)C(N)=S |  | 12.6 µM (active) and 6.31 µM (active) |
| N#Cc1cccc(NC(=O)N2CC[C@@]3(CCCN(C(=O)Oc4ccccc4)C3)C2)c1 | 35.6% [at 57 µM] (inactive) |  |
| CNC[C@H](O)c1ccc(O)cc1 |  | inactive |
| C[C@@]12CC[C@H]3[C@@H](CC[C@@H]4C[C@H]5S[C@H]5C[C@]43C)[C@H]1CC[C@H]2O |  | 0.0251 µM (active) |
| c1cnc(N2CC[C@@]3(CCCNC3)C2)nc1 |  | 25.1 µM (active) |
| COc1ccc(C(=O)OC2C[C@H]3CC[C@@H](C2)N3C)cc1OC (stereo not given in full) | -6.6% (inactive) |  |
| COc1ccc2c(c1OC)CN1CCc3cc4c(cc3[C@H]1C2)OCO4 |  | 1.58 µM (active) |
| CC1=C2[C@@H]3OC(=O)[C@@H](C)[C@@H]3CC[C@]2(C)C=CC1=O |  | 10 µM (active) |
| CCCN(C/C=C\I)[C@@H]1CCc2ccc(O)cc2C1 |  | 25.1 µM (active) |
| CC(=O)O[C@H]1CC[C@@]2(C)C(=CC[C@@H]3[C@H]2CC[C@]2(C)C(=O)CC[C@H]32)C1 | -16.8% (inactive) |  |
| COc1cc2c(c(OC)c1OC)-c1ccc(O)c(=O)cc1[C@@H](NC(C)=O)CC2 | 13.6% [at 57 µM] (inactive) |  |
| C[N+]1([O-])[C@@H]2CC(OC(=O)[C@@H](CO)c3ccccc3)C[C@@H]1[C@H]1O[C@H]12 (stereo not given in full) |  | inactive |
| CC(C)c1ccc(C(c2c(O)c3ccccc3oc2=O)c2c(O)c3ccccc3oc2=O)cc1 | -18.8% [at 2.29 µM] (inactive) |  |
| COCC(=O)N1CCC2(CCCN(Cc3ccncc3)C2)CC1 | -9.3% [at 57 µM] (inactive) |  |
| CC[C@@H]1[C@@H]2C[C@H]3[C@H]4N(C)c5ccccc5[C@@]45C[C@@H]([C@@H]2[C@@H]5O)N3[C@H]1O | -7.4% (inactive) |  |
| CC[C@H](C)C(=O)O[C@@H]1[C@H](O)[C@@H]2[C@H](CN3C[C@@H](C)CC[C@@H]3[C@@]2(C)O)[C@@H]2C[C@@]34O[C@@]5(O)[C@@H](OC(=O)[C@](C)(O)CC)CC[C@@]3(C)[C@H]5[C@H](OC(C)=O)[C@@H](OC(C)=O)[C@H]4[C@]12O | -4% (inactive) |  |
| c1ccc(N2CCCC3(CCNCC3)C2)cc1 | -16.7% [at 57 µM] (inactive) |  |
| CC(C)[C@@]1(NC(=O)[C@@H]2C[C@H]3c4cccc5[nH]cc(c45)C[C@@H]3N(C)C2)O[C@]2(O)[C@H]3CCCN3C(=O)[C@H](Cc3ccccc3)N2C1=O | -7.1% (inactive) |  |
| O=[N+]([O-])O[C@H]1CO[C@H]2[C@H]1OC[C@@H]2O[N+](=O)[O-] | 0.9% (inactive) |  |
